Reference: PubChem BioAssay (NCI)
About 83,000 compounds went through this panel and 20% of them were active in at least one assay; those are over-represented in the sample as a whole.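 Method: cells in 96-well plates; compound added at one concentration; 48 h incubation; percent growth measured; values under 10 scored active.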 Calls of active or inactive are those of the source.

Key:
Assay in all cases: NCI-60 one-dose screen, 48 h (100 = growth as untreated, 0 = no growth, -100 = all killed)
Conditions in all cases: 10 µM
EKVX NSCLC = test system: EKVX NSCLC
SN12C renal = test system: SN12C renal
UO-31 renal = test system: UO-31 renal
TK-10 renal = test system: TK-10 renal
ACHN renal = test system: ACHN renal
CAKI-1 renal = test system: CAKI-1 renal
A498 renal = test system: A498 renal
CCRF-CEM leukemia = test system: CCRF-CEM leukemia
MOLT-4 leukemia = test system: MOLT-4 leukemia
SR leukemia = test system: SR leukemia
RPMI-8226 leukemia = test system: RPMI-8226 leukemia
OVCAR-8 ovarian = test system: OVCAR-8 ovarian
OVCAR-5 ovarian = test system: OVCAR-5 ovarian
OVCAR-4 ovarian = test system: OVCAR-4 ovarian
SK-OV-3 ovarian = test system: SK-OV-3 ovarian
IGROV1 ovarian = test system: IGROV1 ovarian
OVCAR-3 ovarian = test system: OVCAR-3 ovarian
HS 578T breast = test system: HS 578T breast
NCI/ADR-RES ovarian = test system: NCI/ADR-RES ovarian
T-47D breast = test system: T-47D breast

Measured: growth

COc1ccc(NC(=O)Cc2nc3nc4sc(C)c(C)c4c(=O)n3[nH]2)cc1
inactive: EKVX NSCLC 93.1% | SN12C renal 106% | UO-31 renal 83.1% | TK-10 renal 115% | ACHN renal 107% | CAKI-1 renal 98% | A498 renal 122% | CCRF-CEM leukemia 90.4% | MOLT-4 leukemia 99.4% | SR leukemia 99.1% | RPMI-8226 leukemia 90.5% | OVCAR-8 ovarian 101% | OVCAR-5 ovarian 108% | OVCAR-4 ovarian 113% | SK-OV-3 ovarian 104% | IGROV1 ovarian 101% | OVCAR-3 ovarian 115% | HS 578T breast 107% | NCI/ADR-RES ovarian 103% | T-47D breast 96.2%

O=C(Nc1cccc(Br)c1)c1cc(=O)[nH]c2ccccc12
inactive: EKVX NSCLC 87.1% | SN12C renal 99.7% | UO-31 renal 97.9% | TK-10 renal 109% | ACHN renal 98.5% | CAKI-1 renal 76.6% | A498 renal 111% | CCRF-CEM leukemia 84.9% | MOLT-4 leukemia 96.1% | SR leukemia 81% | RPMI-8226 leukemia 80.2% | OVCAR-8 ovarian 92.9% | OVCAR-5 ovarian 90.8% | OVCAR-4 ovarian 97.6% | SK-OV-3 ovarian 97.7% | IGROV1 ovarian 17.9% | OVCAR-3 ovarian 92.4% | HS 578T breast 105% | NCI/ADR-RES ovarian 88.6% | T-47D breast 92.1%

O=C(/C(=C/c1ccccc1)CN1CCCCC1)c1ccccc1
active: EKVX NSCLC 6.23% | SN12C renal -47.5% | UO-31 renal -93.8% | TK-10 renal -41.3% | ACHN renal -59.3% | CAKI-1 renal -3.31% | A498 renal -77.1% | CCRF-CEM leukemia 7.4% | MOLT-4 leukemia 3.27% | SR leukemia -12.4% | RPMI-8226 leukemia -6.34% | OVCAR-5 ovarian -66.5% | IGROV1 ovarian -7.89% | OVCAR-3 ovarian -92.7% | NCI/ADR-RES ovarian 4.84%
inactive: OVCAR-8 ovarian 11% | OVCAR-4 ovarian 12% | SK-OV-3 ovarian 31% | HS 578T breast 47.5%

CCN1CCC(CCOC)(CN2c3ccccc3Sc3ccc(Cl)cc32)C1 (stereo unspecified)
active: UO-31 renal 8.09%
inactive: EKVX NSCLC 56.7% | SN12C renal 59.7% | TK-10 renal 64.1% | ACHN renal 47.2% | CAKI-1 renal 46.6% | A498 renal 56.6% | CCRF-CEM leukemia 30.5% | MOLT-4 leukemia 22.5% | SR leukemia 40.4% | RPMI-8226 leukemia 47.4% | OVCAR-8 ovarian 73.7% | OVCAR-5 ovarian 54.4% | OVCAR-4 ovarian 46.3% | SK-OV-3 ovarian 78.7% | IGROV1 ovarian 30.7% | OVCAR-3 ovarian 64.8% | HS 578T breast 51.5% | NCI/ADR-RES ovarian 75.8% | T-47D breast 70.5%

NC1(C(=O)O)CSSC1
inactive: EKVX NSCLC 78.9% | SN12C renal 39.5% | UO-31 renal 57.6% | TK-10 renal 64.3% | ACHN renal 49.4% | CAKI-1 renal 101% | A498 renal 56.2% | CCRF-CEM leukemia 78.5% | MOLT-4 leukemia 87.3% | SR leukemia 89.5% | RPMI-8226 leukemia 100% | OVCAR-8 ovarian 40.7% | OVCAR-5 ovarian 113% | OVCAR-4 ovarian 76.8% | SK-OV-3 ovarian 108% | IGROV1 ovarian 90% | OVCAR-3 ovarian 93% | HS 578T breast 53.6% | NCI/ADR-RES ovarian 59.8%

O=C1OCC2=C1C(c1cccc(Cl)c1)c1cc3c(cc1N2CCO)OCCO3 (stereo unspecified)
inactive: EKVX NSCLC 49.4% | SN12C renal 30% | UO-31 renal 22.1% | TK-10 renal 68.4% | ACHN renal 30.5% | CAKI-1 renal 19.9% | MOLT-4 leukemia 21.1% | SR leukemia 32.4% | RPMI-8226 leukemia 20.2% | OVCAR-5 ovarian 30.3% | OVCAR-4 ovarian 56.2% | SK-OV-3 ovarian 26.1% | IGROV1 ovarian 22.2% | T-47D breast 73.5%
active: A498 renal -18.1% | CCRF-CEM leukemia 6.58% | OVCAR-8 ovarian 1.27% | OVCAR-3 ovarian -52.2% | HS 578T breast -6.14% | NCI/ADR-RES ovarian 0.234%

Oc1[nH]c2cc(Cl)ccc2c1/C=c1/ccc2c(c1)N=C(c1cc(F)cc(F)c1)N=2
active: A498 renal 0.502% | CCRF-CEM leukemia 9.33% | MOLT-4 leukemia 8.56% | RPMI-8226 leukemia -4.53% | SK-OV-3 ovarian 1.53% | OVCAR-3 ovarian -50.4% | NCI/ADR-RES ovarian 2.67%
inactive: EKVX NSCLC 57.2% | SN12C renal 64% | UO-31 renal 43.3% | TK-10 renal 58.8% | ACHN renal 46.3% | CAKI-1 renal 17.1% | SR leukemia 11.4% | OVCAR-8 ovarian 30.5% | OVCAR-5 ovarian 75.5% | OVCAR-4 ovarian 48.8% | IGROV1 ovarian 43% | HS 578T breast 17.3% | T-47D breast 30.9%

CCN(CC)CCN1CC(=O)Nc2cc(Cl)ccc21
inactive: EKVX NSCLC 101% | SN12C renal 103% | UO-31 renal 82% | TK-10 renal 114% | ACHN renal 104% | CAKI-1 renal 90.7% | A498 renal 87.6% | CCRF-CEM leukemia 101% | MOLT-4 leukemia 105% | SR leukemia 114% | RPMI-8226 leukemia 109% | OVCAR-8 ovarian 108% | OVCAR-5 ovarian 102% | OVCAR-4 ovarian 103% | SK-OV-3 ovarian 110% | IGROV1 ovarian 99.9% | OVCAR-3 ovarian 109% | HS 578T breast 94.4% | NCI/ADR-RES ovarian 94.2% | T-47D breast 107%

O=C(O)c1ccc(Cl)cc1Nc1ccc(F)cc1
active: OVCAR-3 ovarian 6.97%
inactive: EKVX NSCLC 67.3% | SN12C renal 69.4% | UO-31 renal 62.5% | TK-10 renal 84.9% | ACHN renal 82.4% | CAKI-1 renal 29.1% | A498 renal 83.7% | CCRF-CEM leukemia 31.4% | MOLT-4 leukemia 56.8% | SR leukemia 57.2% | RPMI-8226 leukemia 88.6% | OVCAR-8 ovarian 74.1% | OVCAR-5 ovarian 81% | OVCAR-4 ovarian 38% | SK-OV-3 ovarian 70.9% | IGROV1 ovarian 119% | HS 578T breast 94.3% | NCI/ADR-RES ovarian 91.3% | T-47D breast 78.7%

COc1cc(-c2nnc(-c3c(-c4ccc(F)cc4)nc4ccccn34)o2)cc(OC)c1OC
inactive: EKVX NSCLC 97% | SN12C renal 68.2% | UO-31 renal 62.9% | TK-10 renal 89.7% | ACHN renal 51.8% | CAKI-1 renal 91.3% | A498 renal 62.7% | CCRF-CEM leukemia 89.1% | MOLT-4 leukemia 89.6% | SR leukemia 25.3% | RPMI-8226 leukemia 71.9% | OVCAR-8 ovarian 46.6% | OVCAR-5 ovarian 95.6% | OVCAR-4 ovarian 69.5% | SK-OV-3 ovarian 76% | IGROV1 ovarian 119% | OVCAR-3 ovarian 75.1% | NCI/ADR-RES ovarian 61.6% | T-47D breast 53.1%

CCCCCCCCCCCCCCCCN(C(C)c1ccccc1)S(=O)(=O)c1ccc(OC)c(N)c1 (stereo unspecified)
inactive: EKVX NSCLC 114% | SN12C renal 118% | UO-31 renal 89.2% | TK-10 renal 122% | ACHN renal 106% | CAKI-1 renal 96.5% | A498 renal 123% | CCRF-CEM leukemia 97.5% | MOLT-4 leukemia 98.8% | SR leukemia 94.2% | RPMI-8226 leukemia 103% | OVCAR-8 ovarian 104% | OVCAR-5 ovarian 104% | OVCAR-4 ovarian 92.1% | SK-OV-3 ovarian 112% | IGROV1 ovarian 129% | OVCAR-3 ovarian 107% | NCI/ADR-RES ovarian 98.7% | T-47D breast 113%

COc1ccc(-c2ccc3cc(C(=O)Nc4ccc(O)c(C(=O)/C=C/c5cc(OC)c(OC)c(OC)c5)c4)ccc3c2)cc1
inactive: EKVX NSCLC 101% | SN12C renal 92.6% | UO-31 renal 59.6% | TK-10 renal 100% | ACHN renal 96.3% | CAKI-1 renal 86.6% | A498 renal 91.2% | CCRF-CEM leukemia 53.8% | MOLT-4 leukemia 69.6% | SR leukemia 60.3% | RPMI-8226 leukemia 60.2% | OVCAR-8 ovarian 84.9% | OVCAR-5 ovarian 108% | OVCAR-4 ovarian 94.5% | SK-OV-3 ovarian 109% | IGROV1 ovarian 89.6% | OVCAR-3 ovarian 100% | HS 578T breast 102% | NCI/ADR-RES ovarian 95.4% | T-47D breast 85.5%

O=C(CC(NC(=O)OCc1ccccc1)C(=O)OCc1ccccc1)OCc1ccccc1 (stereo unspecified)
inactive: EKVX NSCLC 95.7% | SN12C renal 102% | UO-31 renal 103% | TK-10 renal 97.6% | ACHN renal 104% | CAKI-1 renal 99.3% | A498 renal 68.1% | CCRF-CEM leukemia 47.5% | MOLT-4 leukemia 115% | SR leukemia 99.3% | RPMI-8226 leukemia 99.2% | OVCAR-8 ovarian 99% | OVCAR-5 ovarian 103% | OVCAR-4 ovarian 109% | SK-OV-3 ovarian 95.1% | IGROV1 ovarian 108% | OVCAR-3 ovarian 110% | HS 578T breast 97.9% | NCI/ADR-RES ovarian 98% | T-47D breast 100%

Cc1ccc(CC#N)cc1C
inactive: EKVX NSCLC 87.8% | SN12C renal 105% | UO-31 renal 94.4% | TK-10 renal 107% | ACHN renal 94.6% | CAKI-1 renal 45.3% | A498 renal 136% | CCRF-CEM leukemia 128% | MOLT-4 leukemia 93.9% | SR leukemia 89.3% | RPMI-8226 leukemia 134% | OVCAR-8 ovarian 78.3% | OVCAR-5 ovarian 88.8% | OVCAR-4 ovarian 109% | SK-OV-3 ovarian 117% | IGROV1 ovarian 74.9% | OVCAR-3 ovarian 95.4% | HS 578T breast 173% | NCI/ADR-RES ovarian 106% | T-47D breast 98.4%

CN(C)CCOc1nc2ccccc2c2c1-c1ccc(Cl)cc1C2=O
active: EKVX NSCLC -1.93% | UO-31 renal -33.1% | TK-10 renal -16.4% | CAKI-1 renal -13.7% | CCRF-CEM leukemia 2.75% | MOLT-4 leukemia 1.17% | SR leukemia -6.41% | RPMI-8226 leukemia -23.4% | OVCAR-8 ovarian 2.21% | OVCAR-4 ovarian -6.28% | IGROV1 ovarian -27.9% | OVCAR-3 ovarian -21.4% | HS 578T breast -13.3% | NCI/ADR-RES ovarian -6.87%
inactive: SN12C renal 11.3% | ACHN renal 10.1% | A498 renal 25.2% | OVCAR-5 ovarian 18.3% | SK-OV-3 ovarian 11.5% | T-47D breast 11.9%

CCN(CC)CCCC(C)Nc1nc(-c2ccc(OC)cc2)nc2cc(Cl)ccc12 (stereo unspecified)
inactive: EKVX NSCLC 70.2% | SN12C renal 58% | UO-31 renal 45% | TK-10 renal 88.8% | ACHN renal 37% | CAKI-1 renal 78.8% | A498 renal 37.4% | CCRF-CEM leukemia 57.9% | MOLT-4 leukemia 37.7% | SR leukemia 51.8% | RPMI-8226 leukemia 55.2% | OVCAR-8 ovarian 76.1% | OVCAR-5 ovarian 65.8% | OVCAR-4 ovarian 68.7% | SK-OV-3 ovarian 91.4% | IGROV1 ovarian 44.3% | OVCAR-3 ovarian 69.6% | HS 578T breast 70.4% | NCI/ADR-RES ovarian 71.3% | T-47D breast 60.2%
